Shown are actives, neighbours in structure and some others; about 4.6% of the full set was active somewhere.
KKLEB cytotox: cytotoxicity in KKLEB CF airway cells, primary screen, cytotoxicity control for CF NF-kB inhibitor project, cell-based, uHTS, fluorescence assay plates. 360,000 tested, 0.36% active. KKLEB CF airway cells viability, ATPlite luminescence, overnight; stronger effect = lower value; cells stimulated with P. aeruginosa culture filtrate. activity change (cytotoxicity), % at 5 µM;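 active = corrected activity change at or below -50% at 5 µM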
CF NFkB block: inhibitors of PAF-induced NF-kB signaling, primary screen, cell-based, GFP fluorescence, uHTS; KKLEB NF-kB-GFP reporter, GFP fluorescence overnight; 360,000 tested, 0.86% active; inhibition, % at 5 µM;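 active = at least 50% inhibition at 5 µM, scaled per plate between neutral and stimulator controls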;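 also: PAF is a Pseudomonas aeruginosa culture filtrate used as stimulus; plate controls were PAF-stimulated DMSO wells for no effect and unstimulated DMSO wells for full effect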
ABHD5 PLIN5 PPI: ABHD5-PLIN5 interaction inhibitors, primary screen, cell lysate, split luciferase complementation, luminescence; Perilipin-5 (Homo sapiens) + 1-acylglycerol-3-phosphate O-acyltransferase ABHD5 (Homo …; Split G. princeps luciferase complementation, 4 h; inhibition, % at 4 µM; 360,000 tested, 0.78% active;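 active = inhibition above the mean inhibition across every tested compound plus 3 SD, cut at about 22% in these data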;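 also: 0% = DMSO only wells and the 100% control is not disclosed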
Target sequence (Q00G26 whole entry, looked up): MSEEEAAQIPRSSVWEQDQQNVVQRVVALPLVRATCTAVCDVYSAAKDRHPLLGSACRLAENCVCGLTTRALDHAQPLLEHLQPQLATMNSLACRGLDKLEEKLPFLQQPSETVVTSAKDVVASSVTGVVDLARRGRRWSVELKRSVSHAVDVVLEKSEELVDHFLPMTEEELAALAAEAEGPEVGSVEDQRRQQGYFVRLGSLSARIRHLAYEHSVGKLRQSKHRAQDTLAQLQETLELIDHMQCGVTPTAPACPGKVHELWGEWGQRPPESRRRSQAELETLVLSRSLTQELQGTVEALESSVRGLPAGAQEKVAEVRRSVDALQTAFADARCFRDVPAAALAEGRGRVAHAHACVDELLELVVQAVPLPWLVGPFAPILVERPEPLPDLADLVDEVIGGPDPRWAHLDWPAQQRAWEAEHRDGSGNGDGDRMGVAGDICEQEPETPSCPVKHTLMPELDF
Target sequence (Q8WTS1 whole entry, looked up): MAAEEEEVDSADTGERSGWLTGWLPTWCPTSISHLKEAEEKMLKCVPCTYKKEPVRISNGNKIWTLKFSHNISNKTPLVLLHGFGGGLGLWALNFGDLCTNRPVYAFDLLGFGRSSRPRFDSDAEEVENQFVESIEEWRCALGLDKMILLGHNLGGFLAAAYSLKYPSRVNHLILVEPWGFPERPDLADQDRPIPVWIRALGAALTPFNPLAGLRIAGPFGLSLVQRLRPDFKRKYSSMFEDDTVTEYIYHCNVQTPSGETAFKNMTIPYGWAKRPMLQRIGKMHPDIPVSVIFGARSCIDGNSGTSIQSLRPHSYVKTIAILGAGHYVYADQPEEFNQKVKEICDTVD
HIF-2a block: HIF-2a reporter inhibitors, primary screen, luminescence, 786-0 RCC cells. 786-0 RCC cells HIF-2a reporter, luciferase luminescence, overnight. inhibition, % at 18.8 µM. 360,000 tested, 0.72% active. AID 624352, 2012;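 active = inhibition of the luminescence signal of 40% or more relative to plate controls, in a single-dose primary screen at 18.75 µM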
Mdm2-MdmX inh: inhibitors of human Mdm2-MdmX association, primary screen, cell-based, luminescence, split luciferase, SaOS-2, uHTS; Protein Mdm4 (Homo sapiens) + E3 ubiquitin-protein ligase Mdm2 (Homo sapiens), …; SaOS-2 split-luciferase Mdm2/MdmX complementation; inhibition, % at 8 µM; 330,000 tested, 3% active;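 active = inhibition of at least 50% at 8 µM in the primary screen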
Peg3 promoter: Peg3 promoter-driven luciferase inhibitors, primary screen, cell-based, HeLa, luciferase luminescence | HeLa PEG-Prom luciferase reporter, overnight | inhibition, % at 20 µM | 360,000 tested, 1.7% active;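 active = inhibition of at least 50% at 20 µM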
Mdm2-MdmX conf: Mdm2-MdmX complex disruptors, retested hits, confirmation, luminescence, single concentration; shares compounds with Mdm2-MdmX inh; Mdm2-MdmX binding, luminescent assay; inhibition, % at 8 µM; 10,000 tested, 55% active; AID 489028, 2010; in the data active = inhibition above about 40%
FLuc counter: full-length luciferase signal inhibition, confirmation, counter-screen for Mdm2/MdmX interaction inhibitor project, cell-based, single concentration, SaOS-2 | 6,200 tested, 77% active | inhibition, % at 8 µM | AID 504607, 2011 | SaOS-2 full-length luciferase counterscreen, luminescence | shares compounds with Mdm2-MdmX inh;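 active = mean inhibition at 8 µM reaching about 37%, which flags the compound as non-specific, limit read from the data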;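 also: p53-null SaOS-2 cells with luciferase driven by a doxycycline-inducible promoter; compound on cells about two nights before reading with doxycycline added after day one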
Active calls of the source: *; . = no result shown.

SMILES	KKLEB cytotox	CF NFkB block	ABHD5 PLIN5 PPI	HIF-2a block	Mdm2-MdmX inh	Peg3 promoter	Mdm2-MdmX conf	FLuc counter
COc1ccc(NC(=O)Cc2ccc(-c3ccccc3)cc2)cn1	-2	17	0	20	52*	17	55*	62*
O=C1CC(/C=C/c2ccc([N+](=O)[O-])cc2)=Nc2ccccc2N1	-5	2	6	-18	53*	-11	35	61*
COCCN(C(=O)COC(=O)/C=C/c1ccc(Cl)c(Cl)c1)c1c(N)n(Cc2ccccc2)c(=O)[nH]c1=O	2	-5	2	12	.	5	.	.
O=C1N[C@@H](Cc2ccccc2)COC(=O)[C@@H](Cc2ccc(F)cc2)CC/C=C/C[C@H]1CC(=O)N(CCO)Cc1ccccc1	4	7	-4	8	52*	42	16	.
COc1ccc(CNCCC(c2ccc(OC(C)C)cc2)c2ccccc2OC)cc1OC (configuration not stated)	-8	16	13	14	56*	87*	40*	66*
CN(Cc1ccccc1)C(=O)c1ccc(Nc2nc(C(N)COCc3ccccc3)cs2)nc1 (configuration not stated)	-11	6	7	2	.	24	.	.
Cc1nn(Cc2ccccc2Cl)c(C)c1C(=O)NCCN1C(=O)S/C(=C\c2ccccc2)C1=O	-12	21	7	12	58*	34	7	.
O=[N+]([O-])c1ccc(O)c(/C=N/Nc2nn[nH]n2)c1	7	5	9	7	-29	-10	.	.
Cn1ncc(Cl)c1C(=O)Nc1ccc(CN2CCCCC2)cc1	-15	2	-10	-2	8	11	.	.
CC(C)COC(=O)COc1cc(Cl)c(Cl)cc1Cl	.	.	.	.	5	.	.	.
Cc1cc(C(=O)CSc2nc3ccccc3c(=O)n2C)c(C)n1Cc1ccc2c(c1)OCO2	-12	14	0	24	63*	15	32	.
COc1cc(/C=N/n2cnc3scc(-c4cccs4)c3c2=O)cc(OC)c1OC	-5	15	1	10	61*	27	36	.
O=C(Nc1cccc(-c2cn3ccccc3n2)c1)c1cc2ccccc2oc1=O	-7	4	2	-89	100*	73*	21	.
NS(=O)(=O)c1ccc(CCNc2nc3c(-c4cccc(F)c4)nnn3c3ccccc23)cc1	-6	-31	-4	-9	67*	22	31	.
CC(C)(C)c1cc(/C=C2\NC(=O)NC2=O)cc(C(C)(C)C)c1O	-10	21	0	27	23	27	.	.
COC(=O)c1ccc(NS(=O)(=O)c2ccc(S(=O)(=O)N3CCOCC3)cc2)cc1	1	-25	6	-2	-16	8	.	.
COc1ccccc1N1CCN(C(=O)c2ccc3[nH]c(C)c(C)c3c2)CC1	-8	32	2	-1	51*	-9	63*	66*
CC(=O)N1CCc2c(sc(NC(=O)CCS(=O)(=O)c3ccc(C)cc3)c2C#N)C1	17	-10	12	7	52*	-10	41*	78*
COc1ccccc1CNC(=O)c1nn(-c2ccc(C)cc2)c(=O)c2c1c1ccccc1n2C	-11	-4	7	8	79*	14	21	.
C/C(=N\NC(N)=S)C1=CCC2C3CC[C@H]4CC(O)CC[C@]4(C)C3CC[C@]12C (some centres not stated)	-27	33	-14	-15	75*	0	15	.
C/C(=N\Nc1ncnc2sc(C)c(C)c12)c1ccccn1	-4	-26	-2	-389	99*	84*	61*	77*
COCCCNC(=S)Nc1cc2oc3ccccc3c2cc1OC	-18	41	10	-36	55*	-8	41*	90*
COc1ccc(-c2cc(C(=O)Nc3cc(OC)cc(C(=O)Nc4cccc(C(F)(F)F)c4)c3)[nH]n2)cc1	-26	32	0	-16	33	31	.	.
NC(=O)c1ccc(NC(=O)COC(=O)CCN2C(=O)c3ccccc3C2=O)cc1	-4	-20	-6	10	4	2	.	.
CN(C)Cc1c(C(=O)N/N=C/c2ccc(OCc3ccc(F)cc3)cc2)nnn1-c1nonc1N	6	-16	13	-7	14	-37	.	.
SMILES	KKLEB cytotox	CF NFkB block	ABHD5 PLIN5 PPI	HIF-2a block	Mdm2-MdmX inh	Peg3 promoter	Mdm2-MdmX conf	FLuc counter
O=C(Nc1cc(Cl)cc(Cl)c1)N[C@@H]1CC[C@@H](CCNS(=O)(=O)c2cccc(F)c2)O[C@@H]1CO	.	.	-13	-10	.	.	.	.
Cc1ccc2sc(N(CCN(C)C)C(=O)c3ccc4ccccc4c3)nc2c1C	-10	15	6	4	11	-24	.	.
COC(=O)CNC(=O)CNC(=O)c1nn(-c2ccc(OC)c(OC)c2)c(=O)c2ccccc12	-1	-13	1	7	0	4	.	.
CCN1CC(CN(C)Cc2cn(-c3cccc(C)c3)nc2-c2cccc(F)c2)CC1=O (configuration not stated)	2	-15	12	-52	6	-21	.	.
O=c1c2cc(Cl)ccc2nc(-c2ccc(Cl)c(Cl)c2)n1O	8	4	1	-9	72*	39	83*	21
CCC1SC(C)C/C(=N/NC(N)=O)C1C (configuration not stated)	2	-1	-2	16	-1	1	.	.
O=C(NCc1ccc(F)cc1)C(c1ccccc1)c1ccccc1	4	-12	0	21	-9	12	.	.
Cn1c(=O)c(C(=O)NCC2CCCO2)c(O)c2ccccc21 (configuration not stated)	-5	1	9	-244	78*	-113	45*	22
COc1ccc(C(C(N)=O)c2ncc(C(F)(F)F)cc2Cl)cc1OC (configuration not stated)	3	-4	2	-10	5	13	.	.
COc1ccc(C(=O)OCC(=O)Nc2ccccc2)cc1[N+](=O)[O-]	11	0	6	2	14	-5	.	.
CC1=Nc2cc(C(=O)N3CCCC3)ccc2Sc2c(C)ccc(C)c21	-7	18	6	-15	90*	19	67*	23
O=C(CN1C(=O)S/C(=C/c2ccncc2)C1=O)N1CCOCC1	0	15	-3	24	65*	11	-21	.
COC(=O)c1cn[nH]c1NC(=S)Nc1ccc(C)cc1Cl	7	20	2	-254	52*	-328	-12	.

Screens (PubChem BioAssay)
